Measured values reported in PubChem BioAssay (EPA / NIEHS).
Inconclusive results are not listed. The source made the active and inactive calls. Rule for the calls, unless noted: active = hit-call score of the fitted dose curve at least 0.9, where 1 is the maximum; inactive = score below 0.9.

What was measured:
[1] = ATG_PBREM_CIS: Attagene CIS-FACTORIAL HepG2 Assay for human Phenobarbital-responsive Enhancer Module (PBREM) (AID 2282955); conditions: HepG2 PBREM cis-reporter, Attagene multiplexed transcription; actives raise or lower the signal
Procedure, shortened: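 After a 24 h incubation with test chemical, transfected HepG2 cells yield total RNA; reporter-specific RT-PCR products are fluorescently labelled, HpaI-digested and resolved by capillary electrophoresis against ROX size standards.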

[2] = target: Paired box protein Pax-6 (Homo sapiens) (UniProt P26367); assay: ATG_Pax6_CIS: Attagene CIS-FACTORIAL HepG2 Assay for human Paired Box 6 (PAX6) (AID 2282956); conditions: HepG2 CIS-FACTORIAL PAX6 reporter transcription, RNA readout; actives raise or lower the signal
Procedure, shortened: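 Transient MRTU transfection of HepG2 → compound exposure 24 h → TriZol RNA, oligo(dT) RT → PCR, 6-FAM primer extension, HpaI cut → capillary electrophoresis; activity fitted both directions against DMSO.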

[3] = ATG_PXRE_CIS: Attagene CIS-FACTORIAL HepG2 Assay for human Pregnane X Receptor Element (PXRE) (AID 2282957); conditions: HepG2 Attagene CIS-FACTORIAL PXRE reporter, mRNA; actives raise or lower the signal
Procedure, shortened: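 Multiplexed cis-reporter assay in transiently transfected human HepG2 cells; 24 h chemical exposure. Reporter transcripts quantified by RT-PCR with fluorescent labeling and capillary electrophoresis.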

[4] = ATG_RORE_CIS: Attagene CIS-FACTORIAL HepG2 Assay for human RAR-related Orphan Receptor Element (RORE) (AID 2282959); conditions: HepG2 Attagene cis-factorial RORE reporter, mRNA; actives raise or lower the signal
Procedure, shortened: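 Fluorescence intensity of reporter-specific cDNA fragments, separated by capillary electrophoresis, gives the signal. Source: HepG2 liver cells transiently transfected with cis-element reporters and exposed 24 h; DMSO-normalized bidirectional fit.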

[5] = ATG_Sox_CIS: Attagene CIS-FACTORIAL HepG2 Assay for human SRY-box transcription factor (SOX) (AID 2282960); conditions: HepG2 Attagene cis-factorial SOX reporter, mRNA; actives raise or lower the signal
Procedure, shortened: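 After 24 h of chemical treatment, transfected HepG2 reporter cells are lysed for total RNA. Transcript levels come from RT-PCR with labelled primer extension and capillary electrophoresis, analysed bidirectionally versus DMSO.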

[6] = target: Transcription factor Sp1 (Homo sapiens) (UniProt P08047); assay: ATG_Sp1_CIS: Attagene CIS-FACTORIAL HepG2 Assay for human Specificity Protein 1 (Sp1) (AID 2282961); conditions: HepG2 Sp1 cis-reporter transcription, actives raise or lower the signal
Procedure, shortened: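 Sp1-driven reporter mRNA, read as capillary electrophoresis fluorescence after RT-PCR, in transiently transfected HepG2 cells dosed for 24 h; signal change in either direction relative to DMSO.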

[7] = ATG_SREBP_CIS: Attagene CIS-FACTORIAL HepG2 Assay for human Sterol Regulatory Element Binding (SREBP) (AID 2282962); conditions: HepG2 Attagene cis-factorial SREBP reporter, mRNA; actives raise or lower the signal
Procedure, shortened: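 Transfected HepG2 (cis-regulated reporter library, endogenous TFs) → compound 24 h → total RNA → oligo(dT) RT → reporter-specific PCR → FAM primer extension, HpaI cut → CE fluorescence. Fit bidirectional vs DMSO.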

[8] = ATG_TCF_b_cat_CIS: Attagene CIS-FACTORIAL HepG2 Assay for human T-Cell-Factor with beta-catenin (TCF/b-cat) (AID 2282965); conditions: HepG2 TCF/beta-catenin cis-reporter transcription, actives raise or lower the signal
Procedure, shortened: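 HepG2, transient MRTU transfection, cis-element-driven reporters (endogenous TFs). 24 h compound exposure. Readout: reporter mRNA by RT-PCR + 6-FAM primer extension, HpaI digest, capillary electrophoresis. Gain/loss fit vs DMSO baseline.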

[9] = ATG_TAL_CIS: Attagene CIS-FACTORIAL HepG2 Assay for human TAL Basal Promoter (AID 2282966); conditions: HepG2 Attagene cis-factorial TAL promoter reporter; actives raise or lower the signal;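 note: background control endpoint measuring basal TAL promoter reporter mRNA not a specific factor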
Procedure, shortened: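 Steps: transfect HepG2 with multiple reporter transcription units; dose 24 h; isolate RNA, reverse-transcribe, PCR-amplify, label with 6-FAM, digest with HpaI; resolve by capillary electrophoresis. Bidirectional fitting against DMSO baseline.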

[10] = ATG_TGFb_CIS: Attagene CIS-FACTORIAL HepG2 Assay for human Transforming Growth Factor (TGF) (AID 2282967); conditions: HepG2 Attagene CIS TGFb reporter, mRNA transcription; actives raise or lower the signal
Procedure, shortened: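 HepG2 cells transiently transfected with cis-promoter-driven multiple reporter units measure endogenous TF activity; reporter mRNA quantified at 24 h by RT-PCR, FAM labeling, HpaI digestion and capillary electrophoresis. Bidirectional fit vs DMSO.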

[11] = target: Estrogen receptor (Homo sapiens) (UniProt P03372); assay: ATG_ERa_TRANS: Attagene TRANS-FACTORIAL HepG2 Assay for human Estrogen Receptor alpha (ERa) (AID 2282970; active = hit-call score of the fitted dose curve at least 0.9, where 1 is the maximum); conditions: HepG2 Attagene TRANS ERa GAL4 reporter, mRNA
Procedure, shortened: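 Multiplexed cell-based reporter format in HepG2: chimeric ERa-Gal4 protein drives GAL4-UAS reporter transcription. Fluorescent reporter mRNA quantified by capillary electrophoresis 24 hours after dosing; endpoint fitted as signal gain against DMSO.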

[12] = target: X-box-binding protein 1 (Homo sapiens) (UniProt P17861); assay: ATG_Xbp1_CIS: Attagene CIS-FACTORIAL HepG2 Assay for human X-box Binding Protein 1 (XBP1) (AID 2282972); conditions: HepG2 XBP1 cis-element reporter, Attagene multiplex; actives raise or lower the signal
Procedure, shortened: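 HepG2, transient MRTU transfection (cis-promoter driven), 24 h compound exposure. Total RNA → oligo(dT) RT → PCR → 6-FAM labeling → HpaI cut → CE. Bidirectional fit vs DMSO.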

[13] = ATG_M_19_TRANS: Attagene TRANS-FACTORIAL HepG2 Assay for M19 Transcription Factor (Internal Marker) (AID 2282974; active = hit-call score of the fitted dose curve at least 0.9, where 1 is the maximum); conditions: HepG2 Attagene TRANS-FACTORIAL M19 internal marker reporter
Procedure, shortened: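 Measured here: internal-marker reporter transcript from HepG2 cells transfected with MRTUs, harvested at 24 h. cDNA PCR products were 6-FAM labelled by primer extension, cut with HpaI for 2 h at 37 C, and resolved by CE.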

[14] = ATG_GAL4_TRANS: Attagene TRANS-FACTORIAL HepG2 Assay for GAL4 (Internal Marker) (AID 2282976; active = hit-call score of the fitted dose curve at least 0.9, where 1 is the maximum); conditions: HepG2 Attagene TRANS GAL4 internal marker reporter
Procedure, shortened: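 Liver HepG2 line bearing multiplexed GAL4-UAS reporter constructs; 24 h chemical treatment. Transcripts were quantified as fluorescent fragments on capillary electrophoresis after RT-PCR and HpaI cut, with activity fitted upward from DMSO.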

[15] = target: Signal transducer and activator of transcription 3 (Homo sapiens) (UniProt P40763); assay: ATG_STAT3_CIS: Attagene CIS-FACTORIAL HepG2 Assay for human Signal Transducer and Activator of Transcription 3 (STAT3) (AID 2282963); conditions: HepG2, Attagene cis-factorial STAT3 reporter transcription; actives raise or lower the signal
Procedure, shortened: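 Values derive from bidirectional fits relative to DMSO of reporter mRNA levels, measured by RT-PCR with capillary electrophoresis, in HepG2 cells carrying transiently transfected cis-regulated reporter units and exposed 24 h.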

[16] = ATG_TA_CIS: Attagene CIS-FACTORIAL HepG2 Assay for human TA Basal Promoter (AID 2282964); conditions: HepG2 Attagene CIS-factorial TA basal promoter reporter; actives raise or lower the signal
Procedure, shortened: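 HepG2 cells transiently transfected with multiple reporter units under cis promoter elements, reporting endogenous transcription factor activity; this endpoint tracks the TA basal promoter as background control. Reporter mRNA after 24 h dosing measured by RT-PCR/capillary electrophoresis; bidirectional fits versus DMSO.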

[17] = target: Nuclear receptor subfamily 1 group I member 3 (Homo sapiens) (UniProt Q14994); assay: ATG_CAR_TRANS: Attagene TRANS-FACTORIAL HepG2 Assay for human Constitutive Androstane Receptor (CAR) (AID 2282969; active = hit-call score of the fitted dose curve at least 0.9, where 1 is the maximum;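 note: activators raise reporter mRNA above DMSO so AC50 marks induction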); conditions: HepG2 Attagene TRANS-FACTORIAL CAR reporter
Procedure, shortened: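 HepG2 cells transiently transfected with GAL4-UAS reporter units; TRANS format reads activity of exogenous chimeric NR-Gal4 protein. After 24 h dosing, reporter mRNA quantified by RT-PCR, 6-FAM labelling and capillary electrophoresis; gain of signal fitted against DMSO.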

[18] = target: Steroid hormone receptor ERR1 (Homo sapiens) (UniProt P11474); assay: ATG_ERRa_TRANS: Attagene TRANS-FACTORIAL HepG2 Assay for human Estrogen-Related Receptor alpha (ERRa) (AID 2282971; active = hit-call score of the fitted dose curve at least 0.9, where 1 is the maximum); conditions: HepG2 Attagene TRANS reporter, ERRa transactivation
Procedure, shortened: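 Signal gain relative to DMSO for an ERRa-Gal4 chimeric receptor, read as reporter mRNA by RT-PCR/capillary electrophoresis. Human HepG2 liver cells, transient multiplex reporter transfection, 24 h chemical exposure.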

[19] = ATG_PPRE_CIS: Attagene CIS-FACTORIAL HepG2 Assay for human Peroxisome Proliferator-activated Response Element (PPRE) (AID 2282958); conditions: HepG2 PPRE cis-element reporter, Attagene transcription factor profiling; actives raise or lower the signal
Procedure, shortened: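 Multiplexed reporter transcription units under cis-regulatory promoters were transfected into HepG2 cells to capture endogenous factor activity. A 24 h incubation preceded RNA isolation and fluorescent RT-PCR fragment analysis.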

[20] = ATG_VDRE_CIS: Attagene CIS-FACTORIAL HepG2 Assay for human Vitamin D Receptor Element (VDRE) (AID 2282968); conditions: HepG2 VDRE cis-reporter transcription, actives raise or lower the signal
Procedure, shortened: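 Cell-based multiplexed reporter format in human liver HepG2 cells, 24 h post-dose. Fluorescence from capillary electrophoresis of reporter cDNA gives the signal, with DMSO as negative control and baseline.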

Measured: AC50

Nuclear receptor subfamily 1 group I member 3 (Homo sapiens), sequence (Q14994 whole entry, looked up, the tested form may be a part): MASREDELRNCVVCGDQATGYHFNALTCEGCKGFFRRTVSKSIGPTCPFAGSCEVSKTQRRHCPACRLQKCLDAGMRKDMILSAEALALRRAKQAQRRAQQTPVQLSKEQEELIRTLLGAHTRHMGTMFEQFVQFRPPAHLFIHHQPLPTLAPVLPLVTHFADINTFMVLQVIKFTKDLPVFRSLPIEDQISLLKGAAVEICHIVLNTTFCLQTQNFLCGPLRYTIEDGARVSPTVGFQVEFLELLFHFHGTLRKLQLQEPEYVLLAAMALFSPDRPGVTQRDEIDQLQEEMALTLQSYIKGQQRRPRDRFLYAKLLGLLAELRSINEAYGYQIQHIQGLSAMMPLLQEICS
Paired box protein Pax-6 (Homo sapiens), sequence (P26367 whole entry, looked up): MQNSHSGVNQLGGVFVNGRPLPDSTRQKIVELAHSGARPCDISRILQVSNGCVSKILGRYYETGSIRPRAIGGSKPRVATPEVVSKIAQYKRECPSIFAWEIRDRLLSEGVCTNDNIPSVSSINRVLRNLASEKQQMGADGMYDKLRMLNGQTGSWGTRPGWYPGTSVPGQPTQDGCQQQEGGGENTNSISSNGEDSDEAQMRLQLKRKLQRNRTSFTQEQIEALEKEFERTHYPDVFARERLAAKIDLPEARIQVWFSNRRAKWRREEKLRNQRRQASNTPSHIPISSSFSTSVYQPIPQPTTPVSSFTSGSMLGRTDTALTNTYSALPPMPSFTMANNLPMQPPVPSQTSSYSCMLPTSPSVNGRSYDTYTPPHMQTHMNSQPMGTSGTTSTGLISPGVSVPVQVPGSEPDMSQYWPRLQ
Estrogen receptor (Homo sapiens), sequence (P03372 whole entry, looked up, the tested form may be a part): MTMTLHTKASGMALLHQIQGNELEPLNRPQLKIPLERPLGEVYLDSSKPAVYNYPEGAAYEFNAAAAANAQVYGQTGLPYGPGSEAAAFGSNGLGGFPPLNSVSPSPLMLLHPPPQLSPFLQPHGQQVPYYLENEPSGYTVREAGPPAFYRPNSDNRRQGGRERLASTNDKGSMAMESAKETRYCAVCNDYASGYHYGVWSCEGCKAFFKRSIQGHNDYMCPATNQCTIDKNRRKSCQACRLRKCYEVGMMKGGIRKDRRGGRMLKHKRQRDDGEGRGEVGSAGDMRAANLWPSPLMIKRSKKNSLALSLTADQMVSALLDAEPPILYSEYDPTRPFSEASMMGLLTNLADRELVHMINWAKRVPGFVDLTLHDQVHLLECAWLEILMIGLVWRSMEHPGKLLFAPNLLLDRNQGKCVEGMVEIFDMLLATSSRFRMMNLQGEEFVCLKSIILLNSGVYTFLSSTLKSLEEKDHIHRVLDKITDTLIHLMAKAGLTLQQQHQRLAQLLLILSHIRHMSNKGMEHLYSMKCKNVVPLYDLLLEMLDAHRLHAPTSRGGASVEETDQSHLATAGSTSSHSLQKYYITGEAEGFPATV
Steroid hormone receptor ERR1 (Homo sapiens), sequence (P11474 whole entry, looked up, the tested form may be a part): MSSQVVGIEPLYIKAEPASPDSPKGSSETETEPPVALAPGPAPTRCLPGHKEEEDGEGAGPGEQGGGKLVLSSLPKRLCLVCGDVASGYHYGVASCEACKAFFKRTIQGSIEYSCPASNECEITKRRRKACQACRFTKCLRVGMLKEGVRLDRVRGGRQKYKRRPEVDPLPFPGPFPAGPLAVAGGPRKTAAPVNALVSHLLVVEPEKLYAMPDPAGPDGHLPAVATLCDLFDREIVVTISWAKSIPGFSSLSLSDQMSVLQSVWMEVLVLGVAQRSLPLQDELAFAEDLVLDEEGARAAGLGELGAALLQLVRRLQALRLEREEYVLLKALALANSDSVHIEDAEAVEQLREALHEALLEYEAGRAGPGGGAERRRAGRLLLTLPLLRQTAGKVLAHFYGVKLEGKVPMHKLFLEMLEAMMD
Signal transducer and activator of transcription 3 (Homo sapiens), sequence (P40763 whole entry, looked up): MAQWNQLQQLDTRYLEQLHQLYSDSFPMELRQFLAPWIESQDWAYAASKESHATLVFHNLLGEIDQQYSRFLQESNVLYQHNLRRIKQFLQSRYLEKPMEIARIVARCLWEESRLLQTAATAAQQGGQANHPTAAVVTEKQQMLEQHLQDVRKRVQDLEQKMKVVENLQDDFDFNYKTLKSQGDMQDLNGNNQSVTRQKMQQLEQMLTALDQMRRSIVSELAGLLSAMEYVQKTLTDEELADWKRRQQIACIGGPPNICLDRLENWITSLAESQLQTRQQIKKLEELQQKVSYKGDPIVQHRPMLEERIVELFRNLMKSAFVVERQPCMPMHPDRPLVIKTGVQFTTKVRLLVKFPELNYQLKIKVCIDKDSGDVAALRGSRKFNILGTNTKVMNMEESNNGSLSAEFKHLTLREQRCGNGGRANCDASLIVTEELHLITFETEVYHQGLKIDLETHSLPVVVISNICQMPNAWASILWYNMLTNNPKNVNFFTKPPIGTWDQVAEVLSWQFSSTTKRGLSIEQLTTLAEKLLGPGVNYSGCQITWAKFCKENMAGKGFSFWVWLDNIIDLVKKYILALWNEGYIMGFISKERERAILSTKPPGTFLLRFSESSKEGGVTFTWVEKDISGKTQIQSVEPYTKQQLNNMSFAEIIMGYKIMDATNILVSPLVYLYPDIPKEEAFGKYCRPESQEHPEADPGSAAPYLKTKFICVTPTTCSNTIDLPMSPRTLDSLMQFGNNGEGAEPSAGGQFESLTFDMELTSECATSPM
X-box-binding protein 1 (Homo sapiens), sequence (P17861 whole entry, looked up): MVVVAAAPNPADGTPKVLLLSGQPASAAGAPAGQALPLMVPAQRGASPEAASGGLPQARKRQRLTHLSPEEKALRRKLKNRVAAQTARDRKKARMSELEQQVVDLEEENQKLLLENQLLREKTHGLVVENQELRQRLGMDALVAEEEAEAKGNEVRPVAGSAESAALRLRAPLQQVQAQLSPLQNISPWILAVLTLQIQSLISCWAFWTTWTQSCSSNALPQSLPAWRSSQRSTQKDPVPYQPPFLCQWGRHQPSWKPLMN
Transcription factor Sp1 (Homo sapiens), sequence (P08047 whole entry, looked up): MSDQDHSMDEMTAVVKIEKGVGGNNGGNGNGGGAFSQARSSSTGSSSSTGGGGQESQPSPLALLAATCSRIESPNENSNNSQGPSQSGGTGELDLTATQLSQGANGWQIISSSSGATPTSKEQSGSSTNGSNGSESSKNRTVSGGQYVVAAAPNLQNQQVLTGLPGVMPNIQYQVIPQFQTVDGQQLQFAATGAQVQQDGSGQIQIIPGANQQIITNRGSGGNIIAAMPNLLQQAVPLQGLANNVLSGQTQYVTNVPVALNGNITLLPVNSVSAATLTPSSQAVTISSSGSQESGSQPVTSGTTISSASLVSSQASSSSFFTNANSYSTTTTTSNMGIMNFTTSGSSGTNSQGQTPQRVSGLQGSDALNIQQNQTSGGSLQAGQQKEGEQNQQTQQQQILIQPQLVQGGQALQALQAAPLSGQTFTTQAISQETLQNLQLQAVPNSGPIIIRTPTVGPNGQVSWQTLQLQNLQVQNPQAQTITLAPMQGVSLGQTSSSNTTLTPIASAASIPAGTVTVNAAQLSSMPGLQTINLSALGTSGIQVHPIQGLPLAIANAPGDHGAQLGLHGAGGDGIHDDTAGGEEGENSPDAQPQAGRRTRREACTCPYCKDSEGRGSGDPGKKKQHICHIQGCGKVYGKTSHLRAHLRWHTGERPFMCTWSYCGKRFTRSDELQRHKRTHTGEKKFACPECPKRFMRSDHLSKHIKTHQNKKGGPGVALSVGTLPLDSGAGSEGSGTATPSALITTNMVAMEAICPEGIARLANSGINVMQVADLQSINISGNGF

CC(C)=CCCC(C)=CC#N
active: [3] 25.5 µM
not listed: [15] | [16] | [17] | [18] | [19] | [20]
inactive: all other assays above

CCCCC1CCC(=O)O1 (configuration not stated)
active: [3] 22.4 µM
not listed: [4] | [11] | [14] | [19] | [20]
inactive: all other assays above

Nc1ccc(O)c([N+](=O)[O-])c1
not listed: [3] | [8] | [13] | [14] | [17]
inactive: all other assays above

[Cl][Sc]([Cl])[Cl]
not listed: [4] | [11] | [18] | [19]
inactive: all other assays above

CC(C)CO
active: [10] 0.224 µM
not listed: [13] | [15] | [17] | [18] | [19]
inactive: all other assays above

c1ccc2cnccc2c1
active: [3] 27.6 µM
not listed: [2] | [13] | [17]
inactive: all other assays above

O=c1c(O)c(-c2ccc(O)cc2O)oc2cc(O)cc(O)c12
active: [11] 59.4 µM
not listed: [3] | [4] | [14] | [15] | [18] | [19] | [20]
inactive: all other assays above

COC(Cc1ccccc1)OC
not listed: [8] | [10] | [11] | [14] | [15] | [17] | [18] | [19]
inactive: all other assays above

C1CNCCN1
not listed: [3] | [13] | [17] | [18] | [19]
inactive: all other assays above

CC(C)CC(=O)OCc1ccccc1
not listed: [3] | [11] | [13] | [17] | [18]
inactive: all other assays above

CCCCCCO
not listed: [3] | [13] | [14] | [17] | [18] | [19]
inactive: all other assays above

CCCCCCCO
active: [3] 39.1 µM | [11] 67.1 µM
not listed: [14] | [16] | [17] | [18] | [19] | [20]
inactive: all other assays above

CC(=O)OC/C=C(/C)CCC=C(C)C
not listed: [3] | [10] | [11] | [17] | [18] | [20]
inactive: all other assays above

CCN1CCCC1=O
not listed: [11] | [13] | [14] | [15] | [18] | [19]
inactive: all other assays above

c1ccc2c(c1)[nH]c1ccccc12
not listed: [3] | [4] | [10] | [18] | [20]
inactive: all other assays above

C[Si](C)(C)N[Si](C)(C)C
not listed: [3] | [11] | [13] | [14] | [17] | [18] | [19] | [20]
inactive: all other assays above

CC(C)OC(=O)c1ccccc1
not listed: [3] | [13] | [14] | [15] | [17] | [18] | [19]
inactive: all other assays above

C=C(C)C(=O)OCCOC(=O)C(=C)C
not listed: [3] | [8] | [13] | [17]
inactive: all other assays above

O=C(OCc1ccccc1)c1ccc(O)cc1
inactive: [4] | [6] | [9] | [10]
active: [1] 63.7 µM | [2] 144 µM | [3] 26.8 µM | [5] 100 µM | [7] 72.8 µM | [16] 100 µM | [8] 124 µM | [11] 26.7 µM | [12] 147 µM
